Several values for one entry are separate records, joined by “and”; a condition that tells them apart may be missing. Identical values can stand only once. Hit rate of the full screen: of about 5,500 compounds, about 2,000 (36%) were called active. Not shown: some 18% with an inconclusive outcome. No stated cut-off is given here; in the data, active means normalized growth mostly below about 0.91 (no sharp cut-off); inconclusive means no clear call, values can overlap the other calls; inactive means mostly above about 0.92. Some of the results follow.
Test: chemical genetic growth profiling, strain panel (AID 1159580);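 further: tested at 20 µM; growth read once vehicle control cultures reached saturation at 30 °C; 1 = growth at the plate median or of vehicle wells; lower values mean less growth of the strain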
Settings: S. cerevisiae deletion strains, growth OD

Measured: normalized growth

COc1cc(O)c2c(c1)C(=O)c1cc(C)cc(O)c1C2=O
active: locus YDR137W, strain rgp1, hits give low values 0.76
inactive: locus YAL013W, strain DEP1, hits give low values 0.991 | locus YAL021C, strain ccr4, hits give low values 0.987 | locus YAL026C, strain drs2, hits give low values 0.997 | locus YAL030W, strain snc1, hits give low values 0.98 | locus YBL061C, strain skt5, hits give low values 0.994 | locus YBR009C, strain hhf1, hits give low values 1 | locus YBR021W, strain FUR4, hits give low values 1.04 | locus YBR023C, strain chs3, hits give low values 0.988 | locus YBR171W, strain sec66, hits give low values 0.995 | locus YBR229C, strain ROT2, hits give low values 1.01 | locus YBR231C, strain swc5, hits give low values 0.993 | locus YBR279W, strain paf1, hits give low values 0.998 | locus YCL011C, strain gbp2, hits give low values 1 | locus YCL016C, strain dcc1, hits give low values 0.98 | locus YCL029C, strain bik1, hits give low values 1 | locus YCL061C, strain MRC1, hits give low values 0.977 | locus YCL069W, strain vba3, hits give low values 0.995 | locus YCR088W, strain abp1, hits give low values 0.993 | locus YDL005C, strain med2, hits give low values 0.971 | locus YDL035C, strain GPR1, hits give low values 0.997 | locus YDL040C, strain nat1, hits give low values 0.99 | locus YDL074C, strain BRE1, hits give low values 0.974 | locus YDL101C, strain DUN1, hits give low values 1 | locus YDL134C, strain PPH21, hits give low values 1 | locus YDL185W, strain tfp1, hits give low values 1 | locus YDL192W, strain arf1, hits give low values 1.01 | locus YDR001C, strain nth1, hits give low values 0.998 | locus YDR069C, strain doa4, hits give low values 0.981 | locus YDR101C, strain arx1, hits give low values 0.986 | locus YDR150W, strain NUM1, hits give low values 1.02 | locus YDR159W, strain sac3, hits give low values 0.965 | locus YDR162C, strain NBP2, hits give low values 0.982 | locus YDR195W, strain ref2 1.01 | locus YDR297W, strain sur2, hits give low values 0.977 | locus YDR318W, strain mcm21, hits give low values 0.971 | locus YDR334W, strain swr1, hits give low values 1 | locus YDR335W, strain msn5, hits give low values 0.99 | locus YDR388W, hits give low values 1 | locus YDR392W, strain spt3, hits give low values 0.95 | locus YDR502C, strain sam2, hits give low values 0.989 | locus YEL003W, strain gim4, hits give low values 0.997 | locus YEL037C, strain rad23, hits give low values 1.01 | locus YEL061C, strain CIN8 (second series), hits give low values 0.995 | locus YER015W, strain faa2, hits give low values 0.999 | locus YER016W, strain bim1, hits give low values 0.976 | locus YER110C, hits give low values 1.01 | locus YER111C, strain swi4, hits give low values 0.987 | locus YER155C, strain BEM2 (second series), hits give low values 0.973 | locus YER155C, strain BEM2, hits give low values 1.01 | locus YER167W, strain BCK2, hits give low values 0.994 | locus YFR010W, strain ubp6, hits give low values 1.02 | locus YGL078C, strain dbp3, hits give low values 1.01 | locus YGL086W, strain mad1, hits give low values 1 | locus YGL167C, strain pmr1, hits give low values 0.977 | locus YGL173C, strain kem1, hits give low values 0.993 | locus YGL227W, strain vid30, hits give low values 1 | locus YGL240W, strain doc1, hits give low values 0.98 | locus YGL248W, strain PDE1, hits give low values 1.01 | locus YGL253W, strain hxk2, hits give low values 1.01 | locus YGR078C, strain PAC10, hits give low values 0.989 | locus YGR135W, strain pre9, hits give low values 0.992 | locus YGR229C, strain SMI1, hits give low values 0.968 | locus YGR252W, strain gcn5, hits give low values 1.06 | locus YHR013C, strain ard1, hits give low values 0.997 | locus YHR027C, strain rpn1, hits give low values 0.999 | locus YHR030C, strain SLT2, hits give low values 1.01 and 1 | locus YHR079C, strain IRE1 (second series), hits give low values 0.981 | locus YHR079C, strain IRE1, hits give low values 1.04 | locus YHR094C, strain hxt1, hits give low values 1 | locus YHR129C, strain ARP1, hits give low values 0.998 | locus YHR142W, strain chs7, hits give low values 1.04 | locus YHR200W, strain rpn10, hits give low values 1 | locus YIL066C, strain RNR3, hits give low values 1.01 | locus YIL073C, strain SPO22, hits give low values 0.991 | locus YIL125W, strain kgd1, hits give low values 0.994 | locus YIR030C, strain dcg1, hits give low values 0.993 | locus YJL092W, strain hpr5, hits give low values 0.997 | locus YJL095W, strain BCK1 (second series), hits give low values 0.972 | locus YJL095W, strain BCK1, hits give low values 0.883 and 0.965 | locus YJL115W, strain asf1, hits give low values 1 | locus YJL129C, strain trk1, hits give low values 0.981 | locus YJL134W, strain LCB3, hits give low values 1.01 | locus YJL154C, strain vps35, hits give low values 0.991 | locus YJL164C, strain tpk1, hits give low values 0.995 | locus YJL166W, strain qcr8, hits give low values 0.989 | locus YJL168C, strain set2, hits give low values 1 | locus YJL187C, strain SWE1 (second series), hits give low values 1 | locus YJL187C, strain SWE1, hits give low values 0.985 | locus YJR043C, strain POL32, hits give low values 1 | locus YJR066W, strain TOR1, hits give low values 0.987

Reference: PubChem BioAssay AID1159580 (chemical genetic matrix, 2015)
